Assay results published in PubChem BioAssay (EPA / NIEHS).
Several values for one entry are separate records, joined by “and”; a condition that tells them apart may be missing. Identical values can stand only once. Results filed as inconclusive are left out. Some compounds were tested as several samples or in several runs, with calls that do not always agree. Activity calls are given as the source filed them. The calls were made as follows, unless noted: active = hit-call score of the fitted dose curve at least 0.9, where 1 is the maximum; inactive = score below 0.9.

Legend:
[1] = BSK_3C_VCAM1: BioMAP Diversity Plus: 3C Assay for Vascular cell adhesion molecule 1 (VCAM1) Biomarker Activity (AID 2282999); conditions: BioMAP 3C HUVEC, VCAM1 ELISA, cytokine-stimulated; actives raise or lower the signal
In short: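 Vascular primary endothelium (human umbilical vein) was exposed to chemicals and assayed 24 h later. VCAM-1 levels came from ELISA, with DMSO serving as baseline for bidirectional fitting.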

[2] = BSK_3C_Proliferation: Cell Proliferation Assessment in the BioMAP Diversity Plus: 3C Assay (AID 2283006); conditions: primary human endothelial cells (HUVEC);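 as to AC50: potency may reflect either rise or fall in cell number versus DMSO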
In short: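 Proliferation as total protein: sulforhodamine B (0.1%) stain of TCA-fixed subconfluent human umbilical vein endothelial cells, absorbance 560 nm, 48 h after dosing. Activity fitted in both directions against DMSO baseline.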

[3] = read-out: E-selectin (Homo sapiens) (UniProt P16581); experiment: BSK_3C_Eselectin: BioMAP Diversity Plus: 3C Assay for Eselectin Biomarker Activity (AID 2283015); conditions: primary human endothelial cells (HUVEC); actives raise or lower the signal
In short: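 Endpoint derived by bidirectional fitting against DMSO vehicle; signal is ELISA-detected E-selectin from primary HUVEC at 24 h post-dosing, with parallel SRB staining (0.1% SRB, 560 nm) flagging cytotoxicity.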

[4] = read-out: Human Leukocyte Antigen - DR isotype (HLADR), HLA-DRA (gene 3122); experiment: BSK_3C_HLADR: BioMAP Diversity Plus: 3C Assay for Human Leukocyte Antigen - DR isotype (HLADR) Biomarker Activity (AID 2283019); conditions: primary human endothelial cells (HUVEC); actives raise or lower the signal
In short: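 Compound added to primary HUVEC cultures, 24 h incubation, then HLA-DR determined by ELISA; endpoint derived by bidirectional fitting relative to DMSO negative control.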

[5] = BSK_BE3C_SRB: Viability Assessment in the BioMAP Diversity Plus: BE3C Assay (AID 2283028); conditions: primary human bronchial epithelial cells;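 as to AC50: fitted both ways so AC50 may mark signal gain or loss versus DMSO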
In short: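 SRB total-protein staining (0.1%, after TCA fixation) of chemically dosed human bronchial epithelial primary cells at 24 h; DMSO serves as the negative control for bidirectional curve fitting.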

[6] = read-out: Thrombomodulin, THBD (gene 7056); experiment: BSK_3C_Thrombomodulin: BioMAP Diversity Plus: 3C Assay for Thrombomodulin Biomarker Activity (AID 2283029); conditions: primary human endothelial cells (HUVEC); actives raise or lower the signal
In short: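 ELISA measurement of thrombomodulin on HUVEC surface 24 h after chemical dosing; activity fitted in both directions relative to DMSO vehicle.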

[7] = read-out: Vascular cell adhesion molecule 1 (VCAM1), VCAM1 (gene 7412); experiment: BSK_4H_VCAM1: BioMAP Diversity Plus: 4H Assay for Vascular cell adhesion molecule 1 (VCAM1) Biomarker Activity (AID 2283033); conditions: primary human endothelial cells (HUVEC); actives raise or lower the signal
In short: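 VCAM-1 ELISA read 24 h after chemical dosing of HUVEC in the BioMAP 4H system, with gain or loss of signal fitted relative to DMSO. Parallel SRB staining (560 nm) checked overt cytotoxicity.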

[8] = read-out: Interferon-gamma inducible Protein 10 (IP10), CXCL10 (gene 3627); experiment: BSK_BE3C_IP10: BioMAP Diversity Plus: BE3C Assay for Interferon-gamma inducible Protein 10 (IP10) Biomarker Activity (AID 2283034); conditions: primary human bronchial epithelial cells; actives raise or lower the signal
In short: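 IP-10 quantified by ELISA in human primary bronchial epithelial cell cultures at 24 hours post-dosing. Gain or loss of signal fitted relative to DMSO; parallel SRB staining assessed overt cytotoxicity.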

[9] = read-out: Urokinase-type plasminogen activator receptor (uPAR), PLAUR (gene 5329); experiment: BSK_BE3C_uPAR: BioMAP Diversity Plus: BE3C Assay for Urokinase-type plasminogen activator receptor (uPAR) Biomarker Activity (AID 2283039); conditions: primary human bronchial epithelial cells; actives raise or lower the signal
In short: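 uPAR levels were measured by ELISA after 24 h compound treatment of primary human bronchial epithelial cells, fitted in both directions relative to DMSO. Parallel SRB staining served as the cytotoxicity read-out.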

[10] = read-out: Interleukin-6 (IL6), IL6 (gene 3569); experiment: BSK_CASM3C_IL6: BioMAP Diversity Plus: CASM3C Assay for Interleukin-6 (IL6) Biomarker Activity for (AID 2283040); conditions: primary human coronary artery smooth muscle cells; actives raise or lower the signal
[11] = read-out: Interleukin-8 (IL8), CXCL8 (gene 3576); experiment: BSK_CASM3C_IL8: BioMAP Diversity Plus: CASM3C Assay for Interleukin-8 (IL8) Biomarker Activity (AID 2283042); conditions: primary human coronary artery smooth muscle cells; actives raise or lower the signal;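 also: IL-8 protein level quantified by ELISA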
[12] = read-out: Low-density lipoprotein receptor (LDLR), LDLR (gene 3949); experiment: BSK_CASM3C_LDLR: BioMAP Diversity Plus: CASM3C Assay for Low-density lipoprotein receptor (LDLR) Biomarker Activity (AID 2283045); conditions: primary human coronary artery smooth muscle cells; actives raise or lower the signal;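 also: LDLR protein level on the cell surface quantified by ELISA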
[13] = read-out: Monocyte Chemoattractant Protein-1 (MCP1), CCL2 (gene 6347); experiment: BSK_CASM3C_MCP1: BioMAP Diversity Plus: CASM3C Assay for Monocyte Chemoattractant Protein-1 (MCP1) Biomarker Activity (AID 2283046); conditions: primary human coronary artery smooth muscle cells; actives raise or lower the signal;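 also: MCP-1 level quantified by ELISA 24 h after dosing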
[14] = BSK_CASM3C_Proliferation: Cell Proliferation Assessment in the BioMAP Diversity Plus: CASM3C Assay (AID 2283047); conditions: primary human coronary artery smooth muscle cells;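 also: sub-confluent cells exposed 48 h before staining; fitted both ways against DMSO so gain or loss of cell number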
[15] = read-out: Monokine induced gamma interferon (MIG), CXCL9 (gene 4283); experiment: BSK_CASM3C_MIG: BioMAP Diversity Plus: CASM3C Assay for Monokine induced gamma interferon (MIG) Biomarker Activity (AID 2283048); conditions: primary human coronary artery smooth muscle cells; actives raise or lower the signal;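 also: MIG protein level measured by ELISA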
CD38, CD38 (gene 952) = experiment: BSK_SAg_CD38: BioMAP Diversity Plus: SAg Assay for CD38 Biomarker Activity (AID 2283087); conditions: primary human HUVEC with PBMC; actives raise or lower the signal
In short: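 CD38 quantified by ELISA (fluorescence) in a superantigen-activated endothelial cell–PBMC co-culture at 24 h post-dose. Activity fitted in both directions relative to DMSO; parallel SRB and Alamar Blue cytotoxicity read-outs.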

[16] = read-out: Monocyte Chemoattractant Protein-1 (MCP1), CCL2 (gene 6347); experiment: BSK_SAg_MCP1: BioMAP Diversity Plus: SAg Assay for Monocyte Chemoattractant Protein-1 (MCP1) Biomarker Activity (AID 2283090); conditions: primary human HUVEC with PBMC; actives raise or lower the signal
In short: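 Values derive from bidirectional fitting of ELISA-measured MCP1 against DMSO controls. Readings were taken 24 h after dosing human vascular endothelial cells co-cultured with peripheral blood mononuclear cells under superantigen stimulation.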

[17] = read-out: E-selectin (Homo sapiens) (UniProt P16581); experiment: BSK_SAg_Eselectin: BioMAP Diversity Plus: SAg Assay for Eselectin Biomarker Activity (AID 2283091); conditions: primary human HUVEC with PBMC; actives raise or lower the signal
In short: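 Endpoint values derive from bidirectional fitting relative to DMSO, using ELISA-measured E-selectin in a human vascular co-culture (umbilical vein endothelium plus PBMC) sampled 24 h after dosing.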

[18] = BSK_SAg_PBMCCytotoxicity: PBMC Cytotoxicity Assessment in the BioMAP Diversity Plus: SAg Assay (AID 2283093); conditions: primary human HUVEC with PBMC;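 also: PBMC viability measured as Alamar Blue reduction fluorescence at 546/580 nm; fitted both ways against DMSO so a hit may be loss or gain of signal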;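 as to AC50: PBMC superantigen activated with SEB plus TSST-1 one hour after compound addition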
In short: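 Alamar Blue reduction (6 h, 546/580 nm) reports PBMC cytotoxicity after 90 h superantigen activation (SEB, TSST-1; 20 ng/mL final each) with 1 h compound pre-treatment. Gain or loss of signal fitted versus DMSO.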

[19] = target: Estrogen receptor beta (Homo sapiens) (UniProt Q92731); experiment: OT_ER_ERbERb_0480: Odyssey Thera (OT) 8-hour HEK293T Protein-Complementation Assay for Estrogen Receptor-beta/-beta Homodimer (AID 2283357; active = hit-call score of the fitted dose curve at least 0.9, where 1 is the maximum;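 also: active means signal gain over DMSO baseline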)
In short: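 Fluorescence gain from complemented reporter fragments on ER-beta LBD homodimer in HEK293T was quantified against DMSO controls after 8 h treatment, fixation in 4% formaldehyde and Draq5 staining.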

Measured: AC50

Sequence of Estrogen receptor beta (Homo sapiens) (Q92731 whole entry, looked up, the tested form may be a part): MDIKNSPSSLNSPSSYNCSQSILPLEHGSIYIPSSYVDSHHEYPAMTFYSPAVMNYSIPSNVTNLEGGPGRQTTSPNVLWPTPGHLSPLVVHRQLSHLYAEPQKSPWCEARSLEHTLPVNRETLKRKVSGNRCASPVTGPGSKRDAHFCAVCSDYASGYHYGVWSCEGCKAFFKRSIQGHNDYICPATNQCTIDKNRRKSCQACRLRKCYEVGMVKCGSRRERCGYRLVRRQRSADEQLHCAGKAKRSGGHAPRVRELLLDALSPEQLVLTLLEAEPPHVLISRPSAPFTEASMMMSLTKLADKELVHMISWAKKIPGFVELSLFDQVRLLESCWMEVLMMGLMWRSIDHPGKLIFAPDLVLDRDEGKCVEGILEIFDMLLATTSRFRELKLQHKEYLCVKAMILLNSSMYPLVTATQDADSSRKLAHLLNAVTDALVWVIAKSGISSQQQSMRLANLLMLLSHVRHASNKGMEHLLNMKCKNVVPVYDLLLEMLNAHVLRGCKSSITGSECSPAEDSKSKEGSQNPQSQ
Sequence of E-selectin (Homo sapiens) (P16581 whole entry, looked up): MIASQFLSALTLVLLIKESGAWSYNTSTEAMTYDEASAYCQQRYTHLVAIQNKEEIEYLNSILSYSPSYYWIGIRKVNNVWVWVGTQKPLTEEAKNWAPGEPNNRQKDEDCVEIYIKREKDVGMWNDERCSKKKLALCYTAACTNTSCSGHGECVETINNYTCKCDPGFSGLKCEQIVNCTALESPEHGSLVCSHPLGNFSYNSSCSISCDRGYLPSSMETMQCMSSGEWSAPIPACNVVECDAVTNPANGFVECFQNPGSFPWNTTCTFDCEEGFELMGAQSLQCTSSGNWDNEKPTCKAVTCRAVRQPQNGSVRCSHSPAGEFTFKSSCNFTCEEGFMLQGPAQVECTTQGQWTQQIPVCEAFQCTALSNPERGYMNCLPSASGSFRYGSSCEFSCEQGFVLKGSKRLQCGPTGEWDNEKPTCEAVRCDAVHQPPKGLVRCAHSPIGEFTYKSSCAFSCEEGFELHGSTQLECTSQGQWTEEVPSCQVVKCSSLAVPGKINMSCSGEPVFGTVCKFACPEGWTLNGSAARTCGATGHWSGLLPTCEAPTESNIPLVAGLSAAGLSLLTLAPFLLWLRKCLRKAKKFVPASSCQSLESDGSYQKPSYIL

Oc1cc(Cl)ccc1Cl
not listed: [19]
inactive: all other assays above

c1ccc(P(c2ccccc2)c2ccccc2)cc1
active: [19] 25.4 µM

O=C(NC(=O)c1c(F)cccc1F)Nc1ccc(Oc2ccc(C(F)(F)F)cc2Cl)cc1F
inactive: [19]

O=C(O)CCCc1ccc(N(CCCl)CCCl)cc1
inactive: [5] | [6] | [9] | [12] | [18]
active: [1] 31.8 µM and 28.7 µM | [2] 12.1 µM and 6.56 µM | [3] 20 µM | [4] 15.8 µM and 13.4 µM | [7] 27.1 µM and 25.4 µM | [8] 16.2 µM and 20 µM | [10] 15.8 µM and 20 µM | [11] 20 µM | [12] 20 µM | [13] 24 µM and 20 µM | [14] 20 µM and 1.6 µM | [15] 30.8 µM and 20 µM | CD38, CD38 (gene 952) 26.6 µM and 12.3 µM | [16] 20 µM and 27.2 µM | [17] 31 µM and 20 µM | [18] 20 µM

CC(C)(O)C#N
inactive: [19]

CN(C)N
inactive: [19]

CCOC(=O)NC(=S)Nc1ccccc1NC(=S)NC(=O)OCC
inactive: [19]

CCOP(O)OCC
inactive: [19]

CCc1cccc(C)c1N(C(=O)CCl)[C@@H](C)COC
inactive: [19]

CCCC=NO
inactive: [19]

O=c1[nH]c(Cl)c(Cl)cc1Cl
not listed: [19]
inactive: all other assays above

Clc1ccc(-c2ccccc2)cc1
active: [7] 32.9 µM
not listed: [19]
inactive: all other assays above

O=[N+]([O-])O
not listed: [19]
inactive: all other assays above

Nc1cc(Cl)cc(Cl)c1
inactive: [19]

O=C1Nc2ccc(Cl)cc2C(c2ccccc2)=NC1O (configuration not stated)
inactive: [19]

CCCOC(=O)c1ccccc1C(=O)OCCC
active: [3] 36.4 µM | [4] 7.06 µM | [16] 20 µM
not listed: [19]
inactive: all other assays above

CC(C)COP(=O)(OCC(C)C)OCC(C)C
not listed: [19]
inactive: all other assays above

C=CC(=O)OCC(CC)CCCC (configuration not stated)
active: [1] 20 µM | [2] 27.6 µM | [4] 31.9 µM | [6] 3.97 µM | [7] 0.159 µM
inactive: all other assays above

CC(C)(c1cc(Cl)c(O)c(Cl)c1)c1cc(Cl)c(O)c(Cl)c1
active: [1] 13.4 µM | [2] 15.2 µM | [3] 12 µM | [4] 10.2 µM | [5] 6.38 µM | [6] 20 µM | [7] 30.1 µM | [8] 7.58 µM | [9] 5.31 µM | [10] 36.4 µM | [13] 32.6 µM | [14] 32.6 µM | [15] 32.9 µM | CD38, CD38 (gene 952) 26.6 µM | [16] 31.9 µM | [17] 23.5 µM | [18] 36.3 µM
inactive: [11] | [19]

COc1ccc(CO)cc1
not listed: [19]
inactive: all other assays above

COc1cc(OC)nc(Oc2cccc(Oc3nc(OC)cc(OC)n3)c2C(=O)O)n1
inactive: [19]

Oc1ccc(C2(c3ccc(O)cc3)c3ccccc3-c3ccccc32)cc1
active: [1] 15.6 µM and 14 µM | [2] 6.04 µM and 6.12 µM | [3] 18.1 µM and 23.5 µM | [4] 9.06 µM and 7.06 µM | [5] 5.04 µM and 5.03 µM | [6] 5.01 µM and 11.3 µM | [7] 6.91 µM and 7.37 µM | [8] 5.4 µM and 3.97 µM | [9] 5.37 µM and 5.3 µM | [10] 9.02 µM and 4.73 µM | [11] 27 µM and 24.3 µM | [12] 29.5 µM and 28.9 µM | [13] 20 µM | [14] 32.4 µM and 32.9 µM | [15] 914 nM and 799 nM | CD38, CD38 (gene 952) 8.99 µM and 9.75 µM | [16] 11.8 µM and 11.2 µM | [17] 10.2 µM and 7.86 µM | [18] 12.1 µM and 12.3 µM

O=P(O)(Oc1ccccc1)Oc1ccccc1
inactive: [19]

CC(=O)/C=C/c1ccccc1
active: [1] 20 µM | [2] 23.2 µM | [4] 26.9 µM | [13] 0.104 µM
not listed: [19]
inactive: all other assays above

CC(C)CCCCCCCOP(=O)(Oc1ccccc1)Oc1ccccc1
inactive: [9] | [10] | [11] | [13] | [14] | [15]
active: [1] 11.2 µM | [2] 10.1 µM | [3] 20 µM | [4] 6.74 µM | [5] 32.6 µM | [6] 20 µM | [7] 25.1 µM | [8] 28 µM | [12] 6.45 µM | CD38, CD38 (gene 952) 25.9 µM | [16] 20 µM | [17] 24.4 µM | [18] 31 µM

CCCCCCCCCCCC#N
active: [1] 32.3 µM | [2] 32.2 µM | [3] 30.2 µM | [4] 28.6 µM | [7] 20.6 µM | CD38, CD38 (gene 952) 35.6 µM | [16] 33 µM | [17] 31.3 µM | [18] 32 µM
not listed: [19]
inactive: all other assays above

O=P1(NCCCl)OCCCN1CCCl (configuration not stated)
not listed: [19]
inactive: all other assays above

Cc1cc(C)c(C2=C(OC(=O)CC(C)(C)C)C3(CCCC3)OC2=O)c(C)c1
inactive: [19]

CCOP(=O)(OCC)OCC
inactive: [19]
